Experimental data published in the supplement of paper PMC11732987, “Enantioselective OTUD7B fragment discovery through chemoproteomics screening and high-throughput optimisation” (Communications Chemistry, 2025).

Experiments:
Experiment in all cases: log2 ratio of Biotin-Ahx-Ub-VS probe labelling (fragment/DMSO); higher = less target engagement (more negative = stronger competition), active = hit call of the paper (q ≤ 0.05, log2 ratio ≤ -1)
Conditions in all cases: compound concentration: 200 uM; treatment time: 3 h
USP19 = target: T1, USP19 (UniProt O94966)
T1 sequence (whole entry): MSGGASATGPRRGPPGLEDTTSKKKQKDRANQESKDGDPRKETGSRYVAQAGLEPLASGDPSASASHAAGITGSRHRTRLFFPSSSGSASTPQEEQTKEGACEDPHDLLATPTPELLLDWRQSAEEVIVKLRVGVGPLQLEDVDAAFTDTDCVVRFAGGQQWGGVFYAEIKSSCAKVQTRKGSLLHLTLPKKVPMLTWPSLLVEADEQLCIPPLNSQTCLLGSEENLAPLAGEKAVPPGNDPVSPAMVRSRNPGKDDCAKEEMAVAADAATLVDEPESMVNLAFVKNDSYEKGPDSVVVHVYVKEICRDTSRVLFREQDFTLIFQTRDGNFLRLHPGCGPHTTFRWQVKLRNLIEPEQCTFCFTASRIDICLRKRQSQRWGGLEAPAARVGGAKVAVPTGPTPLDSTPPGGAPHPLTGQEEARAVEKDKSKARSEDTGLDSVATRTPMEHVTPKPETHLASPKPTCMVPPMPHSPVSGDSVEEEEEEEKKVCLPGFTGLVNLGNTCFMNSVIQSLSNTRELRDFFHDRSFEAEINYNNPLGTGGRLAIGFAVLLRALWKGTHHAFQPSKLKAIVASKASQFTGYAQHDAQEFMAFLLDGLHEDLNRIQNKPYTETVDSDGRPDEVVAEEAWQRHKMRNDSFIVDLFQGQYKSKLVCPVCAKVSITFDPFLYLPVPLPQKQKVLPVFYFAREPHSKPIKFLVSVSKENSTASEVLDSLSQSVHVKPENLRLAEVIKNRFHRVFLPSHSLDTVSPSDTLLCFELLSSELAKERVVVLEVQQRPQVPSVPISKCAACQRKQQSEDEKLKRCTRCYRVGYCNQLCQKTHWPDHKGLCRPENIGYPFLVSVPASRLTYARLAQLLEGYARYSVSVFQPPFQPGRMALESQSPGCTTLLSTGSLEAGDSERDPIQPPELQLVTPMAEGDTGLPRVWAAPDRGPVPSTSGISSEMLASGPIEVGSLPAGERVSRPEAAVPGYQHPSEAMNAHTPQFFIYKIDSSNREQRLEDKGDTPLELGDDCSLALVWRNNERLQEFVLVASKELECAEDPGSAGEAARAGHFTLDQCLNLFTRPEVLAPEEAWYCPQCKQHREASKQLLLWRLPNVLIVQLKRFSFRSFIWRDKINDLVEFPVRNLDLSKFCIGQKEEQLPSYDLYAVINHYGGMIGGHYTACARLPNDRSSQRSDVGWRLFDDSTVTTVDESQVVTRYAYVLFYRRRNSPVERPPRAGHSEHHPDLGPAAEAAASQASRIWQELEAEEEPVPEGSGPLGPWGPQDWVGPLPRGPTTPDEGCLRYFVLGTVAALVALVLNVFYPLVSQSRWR
Method in brief: (§1)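 Each value is an average log2 ratio of fragment to vehicle, tested by unpaired t-test. The underlying Spectronaut label-free quantities were global-median-normalised, and only proteins with ≥2 unique peptides were included. Triplicate HEK293T lysate samples (495 µg) were exposed to fragment at 200 µM or vehicle for 3 h, then to Biotin-Ahx-Ub-VS at 0.5 µM final for 1 h, before NeutrAvidin enrichment of labelled DUBs, LysC and trypsin digestion, and diaPASEF LC-MS/MS.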

USP24 = USP24 (UniProt Q9UPU5)
Method in brief: as §1

USP25 = target: T2, USP25 (UniProt Q9UHP3)
T2 sequence (whole entry): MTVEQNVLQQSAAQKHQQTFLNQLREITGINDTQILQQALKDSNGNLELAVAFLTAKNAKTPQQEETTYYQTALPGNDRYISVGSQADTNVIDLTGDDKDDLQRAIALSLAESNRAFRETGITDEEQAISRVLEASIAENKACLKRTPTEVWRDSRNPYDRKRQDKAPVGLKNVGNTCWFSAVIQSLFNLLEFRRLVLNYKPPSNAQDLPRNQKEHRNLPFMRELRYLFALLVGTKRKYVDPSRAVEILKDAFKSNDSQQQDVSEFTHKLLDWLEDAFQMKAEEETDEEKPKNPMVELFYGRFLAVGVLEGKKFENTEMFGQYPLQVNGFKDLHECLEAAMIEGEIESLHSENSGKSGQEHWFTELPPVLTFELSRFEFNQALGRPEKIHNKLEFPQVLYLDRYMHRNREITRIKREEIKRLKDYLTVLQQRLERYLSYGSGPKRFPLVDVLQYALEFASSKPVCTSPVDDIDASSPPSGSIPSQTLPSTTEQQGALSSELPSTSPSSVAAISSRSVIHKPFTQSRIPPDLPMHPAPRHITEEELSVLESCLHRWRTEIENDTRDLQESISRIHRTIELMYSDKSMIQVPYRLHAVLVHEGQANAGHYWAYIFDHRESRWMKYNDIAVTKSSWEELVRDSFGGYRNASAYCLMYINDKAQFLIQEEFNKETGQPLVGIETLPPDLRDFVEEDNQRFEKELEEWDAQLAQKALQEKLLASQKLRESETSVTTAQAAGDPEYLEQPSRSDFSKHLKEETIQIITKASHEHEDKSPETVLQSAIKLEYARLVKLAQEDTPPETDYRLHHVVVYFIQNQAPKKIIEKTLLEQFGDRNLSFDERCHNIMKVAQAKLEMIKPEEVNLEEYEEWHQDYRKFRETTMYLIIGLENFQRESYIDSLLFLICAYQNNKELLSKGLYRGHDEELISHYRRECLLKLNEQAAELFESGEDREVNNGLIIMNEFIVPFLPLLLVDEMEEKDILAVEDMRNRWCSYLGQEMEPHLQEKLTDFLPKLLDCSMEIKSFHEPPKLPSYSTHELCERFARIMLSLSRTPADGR
Method in brief: as §1

USP28 = target: T3, USP28 (UniProt Q96RU2)
T3 sequence (whole entry): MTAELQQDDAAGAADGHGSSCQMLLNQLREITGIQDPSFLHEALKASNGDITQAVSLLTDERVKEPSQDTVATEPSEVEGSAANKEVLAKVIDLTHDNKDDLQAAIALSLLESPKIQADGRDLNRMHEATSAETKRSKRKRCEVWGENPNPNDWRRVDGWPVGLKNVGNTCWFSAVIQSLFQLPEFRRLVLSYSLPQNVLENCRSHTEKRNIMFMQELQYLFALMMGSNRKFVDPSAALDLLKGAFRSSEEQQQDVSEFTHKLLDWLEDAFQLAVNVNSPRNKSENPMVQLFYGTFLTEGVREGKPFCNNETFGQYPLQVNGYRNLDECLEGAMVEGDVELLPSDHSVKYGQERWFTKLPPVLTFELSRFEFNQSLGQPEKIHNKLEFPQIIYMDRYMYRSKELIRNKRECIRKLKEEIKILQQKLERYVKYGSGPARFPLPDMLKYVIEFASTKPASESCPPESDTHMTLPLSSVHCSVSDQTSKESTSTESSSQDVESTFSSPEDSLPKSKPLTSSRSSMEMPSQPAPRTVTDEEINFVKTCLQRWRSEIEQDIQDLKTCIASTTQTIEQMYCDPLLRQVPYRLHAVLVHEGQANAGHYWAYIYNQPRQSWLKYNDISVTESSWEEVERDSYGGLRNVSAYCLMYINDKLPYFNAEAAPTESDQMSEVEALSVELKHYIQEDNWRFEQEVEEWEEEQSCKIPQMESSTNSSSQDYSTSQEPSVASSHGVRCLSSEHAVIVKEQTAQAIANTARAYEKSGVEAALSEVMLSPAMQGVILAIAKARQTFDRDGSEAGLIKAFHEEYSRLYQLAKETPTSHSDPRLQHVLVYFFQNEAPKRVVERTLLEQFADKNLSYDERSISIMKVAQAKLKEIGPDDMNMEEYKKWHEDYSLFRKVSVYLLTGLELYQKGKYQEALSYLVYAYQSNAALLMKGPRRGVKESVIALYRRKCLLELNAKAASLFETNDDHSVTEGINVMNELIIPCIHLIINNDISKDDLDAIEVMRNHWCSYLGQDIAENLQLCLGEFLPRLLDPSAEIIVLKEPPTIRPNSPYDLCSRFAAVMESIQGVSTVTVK
Method in brief: as §1

Measured: log2 ratio of Biotin-Ahx-Ub-VS probe labelling

USP24, sequence (Q9UPU5 whole entry): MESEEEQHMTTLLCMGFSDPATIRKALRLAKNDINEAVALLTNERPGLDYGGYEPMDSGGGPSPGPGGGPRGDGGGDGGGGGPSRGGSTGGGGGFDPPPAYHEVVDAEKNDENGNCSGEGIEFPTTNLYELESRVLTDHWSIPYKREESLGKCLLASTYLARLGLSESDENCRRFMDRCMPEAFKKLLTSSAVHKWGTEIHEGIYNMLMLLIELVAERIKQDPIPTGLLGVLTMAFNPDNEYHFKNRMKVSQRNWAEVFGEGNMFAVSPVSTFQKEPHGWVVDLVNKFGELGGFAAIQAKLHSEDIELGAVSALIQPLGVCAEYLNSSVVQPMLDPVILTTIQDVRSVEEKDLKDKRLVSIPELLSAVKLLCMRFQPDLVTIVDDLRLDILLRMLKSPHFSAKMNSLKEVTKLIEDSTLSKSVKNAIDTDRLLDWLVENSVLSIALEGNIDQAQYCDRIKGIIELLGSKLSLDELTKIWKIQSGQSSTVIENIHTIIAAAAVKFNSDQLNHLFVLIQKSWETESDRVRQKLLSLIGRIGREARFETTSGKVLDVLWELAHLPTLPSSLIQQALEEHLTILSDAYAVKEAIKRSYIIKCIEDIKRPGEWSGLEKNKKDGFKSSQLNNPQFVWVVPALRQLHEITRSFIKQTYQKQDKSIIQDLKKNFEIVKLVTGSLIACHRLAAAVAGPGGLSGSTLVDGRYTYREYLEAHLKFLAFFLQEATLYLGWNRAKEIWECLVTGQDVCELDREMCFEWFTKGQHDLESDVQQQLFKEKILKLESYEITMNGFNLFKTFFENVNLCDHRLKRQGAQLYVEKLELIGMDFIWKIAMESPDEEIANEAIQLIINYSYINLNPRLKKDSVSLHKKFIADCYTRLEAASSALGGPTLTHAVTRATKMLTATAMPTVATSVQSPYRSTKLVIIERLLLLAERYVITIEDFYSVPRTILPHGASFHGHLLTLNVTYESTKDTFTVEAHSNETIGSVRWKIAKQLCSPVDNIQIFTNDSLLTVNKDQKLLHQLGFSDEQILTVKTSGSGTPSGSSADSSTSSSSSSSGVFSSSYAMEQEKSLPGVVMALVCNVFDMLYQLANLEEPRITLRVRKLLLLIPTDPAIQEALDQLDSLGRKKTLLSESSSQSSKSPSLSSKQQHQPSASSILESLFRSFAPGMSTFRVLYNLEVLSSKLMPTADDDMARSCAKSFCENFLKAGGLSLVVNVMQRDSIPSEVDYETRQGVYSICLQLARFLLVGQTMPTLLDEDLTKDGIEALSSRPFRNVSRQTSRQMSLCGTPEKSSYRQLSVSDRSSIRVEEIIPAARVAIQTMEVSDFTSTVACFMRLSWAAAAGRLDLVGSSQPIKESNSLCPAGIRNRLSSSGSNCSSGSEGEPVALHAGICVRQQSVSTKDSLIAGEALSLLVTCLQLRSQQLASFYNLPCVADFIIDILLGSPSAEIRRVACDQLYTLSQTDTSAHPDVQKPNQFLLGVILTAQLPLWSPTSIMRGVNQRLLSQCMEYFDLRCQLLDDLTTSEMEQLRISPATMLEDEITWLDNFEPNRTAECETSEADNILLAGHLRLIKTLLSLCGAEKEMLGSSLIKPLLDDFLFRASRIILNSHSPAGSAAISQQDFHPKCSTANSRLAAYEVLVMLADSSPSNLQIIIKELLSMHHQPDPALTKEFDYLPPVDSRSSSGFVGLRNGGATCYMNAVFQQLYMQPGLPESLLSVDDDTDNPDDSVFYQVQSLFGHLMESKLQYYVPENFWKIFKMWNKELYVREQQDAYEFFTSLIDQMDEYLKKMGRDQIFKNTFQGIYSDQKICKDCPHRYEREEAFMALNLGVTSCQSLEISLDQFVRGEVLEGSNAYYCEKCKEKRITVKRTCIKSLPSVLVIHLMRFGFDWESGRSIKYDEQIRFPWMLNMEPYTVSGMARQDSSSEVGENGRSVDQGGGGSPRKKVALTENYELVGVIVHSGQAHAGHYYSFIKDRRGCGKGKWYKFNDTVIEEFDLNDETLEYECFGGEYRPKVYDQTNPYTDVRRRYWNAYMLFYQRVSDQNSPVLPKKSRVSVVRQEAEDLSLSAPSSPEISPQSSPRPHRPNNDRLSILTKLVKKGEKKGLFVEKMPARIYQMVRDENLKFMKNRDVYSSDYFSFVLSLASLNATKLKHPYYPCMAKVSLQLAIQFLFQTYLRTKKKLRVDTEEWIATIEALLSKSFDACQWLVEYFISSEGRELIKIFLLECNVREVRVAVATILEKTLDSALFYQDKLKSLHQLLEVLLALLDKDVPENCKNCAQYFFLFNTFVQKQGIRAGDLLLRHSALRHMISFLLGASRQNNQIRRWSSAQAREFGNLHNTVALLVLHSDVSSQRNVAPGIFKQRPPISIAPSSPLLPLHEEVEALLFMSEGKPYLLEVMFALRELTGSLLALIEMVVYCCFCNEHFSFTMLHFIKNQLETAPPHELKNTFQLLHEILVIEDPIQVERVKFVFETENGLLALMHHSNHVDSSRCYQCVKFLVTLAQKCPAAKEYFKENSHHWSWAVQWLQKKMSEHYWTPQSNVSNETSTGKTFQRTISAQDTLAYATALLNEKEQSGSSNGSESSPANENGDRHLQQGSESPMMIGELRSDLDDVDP

Cc1cccc(N(CCC#N)C(=O)CCl)c1C
inactive: USP19 0.16 | USP24 -0.0767 | USP25 0.00615 | USP28 -0.253
